The text below walks through data of ChEMBL document CHEMBL3988442, “University of Dundee, Small-Polar-MMV Screening Library” (2021).

Screen size: about 69,000 compounds; about 950 (1.4%) showed an effect of 50% or more. Shown is part of a subset that was picked to be rich in strong results.

For the assay, the system named is Mycobacterium tuberculosis. Put plainly: Cornell M. t heat shock assay. Note: in the data most compounds retested in dose-response had high values. Also noted: dose or concentration left out as unconfirmed. It counts as functional, organism-based.
In the case of `CN(C)S(=O)(=O)c1ccc(-c2nc(C#N)c(NC3CCCCC3)o2)o1`, the “Percent Effect” value is listed as 5.856%.

As to `CCCN(CCn1c(=O)oc2ccccc21)CC1CC1`, the “Percent Effect” value was found to be 105%. The same measure for `COc1ncccc1CNC1CCc2c(ccc(=O)n2C)C1.O=C(O)C(F)(F)F.O=C(O)C(F)(F)F` (stereo not drawn): 17.68%. Under `Cc1nc(C2(O)CCCNCC2)sc1CCOc1ccc(F)c(F)c1.Cl` (stereo not drawn) stands -9.071%; under `Cc1ccc2nc(CN(C)Cc3[nH]nc4c3CCC4)[nH]c2c1C`, 98.38%; under `CS(=O)(=O)N1CCN(c2ccc3ccc(C(=O)NC4CC4)cn23)CC1`, 20.39%. The same measure for `O=C(c1ccco1)N1CCC(n2nc(-c3ccco3)ccc2=O)CC1`: 18.57%; for `C[C@@H]1CN(Cc2cc(C3CCCCC3)no2)CC[C@@]1(O)C1CC1`: -30.44%; for `Cc1cc2nc(C(C)C)cc(NCC(c3ccccn3)N(C)C)n2n1` (stereo not drawn): 107.7%. Take `Cc1cccc(OCCCNC(=O)Cn2ccc(C)cc2=O)c1`: the “Percent Effect” value worked out at 9.396%. The same measure for `CS(=O)(=O)N1CC(=O)N(CCCc2ccccc2)CC(O)C1` (stereo not drawn): -9.009%; for `O=S(=O)(NCCNc1ccc(-n2cccn2)nn1)c1ccccc1`: 101.1%; for `CN1CC(=O)N(c2ccsc2)CC12CCN(C(=O)Nc1ccccc1)C2.O=C(O)C(F)(F)F` (stereo not drawn): -18.81%. Under `CC(=O)NCC(=O)N1Cc2nccn2CC(COc2cccnc2)C1.O=C(O)C(F)(F)F` (stereo not drawn) stands -35.06%; under `CN1Cc2ccccc2N(CC(O)C(F)(F)F)CCC1=O` (stereo not drawn), 42.32%; under `Fc1cnc(N2CCO[C@H]3[C@H](OCC4CCOCC4)CC[C@@H]32)nc1.O=C(O)C(F)(F)F`, 47.96%.

In the case of `CS(=O)(=O)NC[C@H]1OC[C@H]2CN(Cc3ccsc3)CC[C@H]21.O=C(O)C(F)(F)F`, the “Percent Effect” value came out at -31.27%. The same measure for `Cc1noc(C)c1CN1CCO[C@H]2CN(C(=O)C3CCOCC3)C[C@H]21.O=C(O)C(F)(F)F`: -18.06%; for `CNCc1cc(F)ccc1Oc1ccc(Cl)cc1`: -7.892%. Under `COC(=O)c1ccc(CN[C@@H]2COC[C@H]2Cc2cc(C)no2)cc1.O=C(O)CC(O)(CC(=O)O)C(=O)O` stands -21.34%; under `O=C(O)c1ccc(SCC(=O)c2ccccc2)nc1`, 25.44%. Under `Cc1cccc(NC(=O)c2csc(NCC(C)C)n2)n1` stands -0.3454%.

For `COCCN(C)C1COC2(CCN(Cc3cccc(F)c3)CC2)C1.O=C(O)C(F)(F)F.O=C(O)C(F)(F)F` (stereo not drawn), the “Percent Effect” value was -38.12%. As for `Cc1ccc(CNCc2cccc3cccnc23)c(OC2CCOC2)c1` (stereo not drawn), the “Percent Effect” value was found to be 87.35%.

For `Cc1nccn1CCCn1cncc1-c1ccc2c(c1)CC(C)N2C.Cl` (stereo not drawn), the “Percent Effect” value worked out at 48.58%. The same measure for `Cc1nc(CN2C(=O)CCC23CCN(Cc2cccn2C)CC3)cs1.O=C(O)C(F)(F)F.O=C(O)C(F)(F)F`: -21.2%; for `CN(C)C(C(=O)N1CCC(N2CCSCC2)CC1)c1ccccc1F` (stereo not drawn): 64.18%; for `Cc1nc(NCc2cccnc2)c2c(n1)c(C)nn2C`: 15.35%. Under `C[C@@H]1CN(Cc2ccoc2)C[C@]12CCN(CC(=O)N(C)C)C2=O.O=C(O)C(F)(F)F` stands 10.48%; under `O=C(N1CCCO1)[C@@]12CCO[C@@H]1CCN(Cc1cccs1)C2.O=C(O)C(F)(F)F`, -21.11%. Under `O=C(c1cccnc1SCc1ccccc1)N1CC[C@@H](O)C1` stands 7.782%; under `Cn1nc(COc2cccnc2)c2c1CCN(c1cnccn1)C2.O=CO.O=CO`, 1.293%. For the molecule `O=C(O)C(F)(F)F.O=S(=O)(C1CC1)N1CCO[C@@H]2CC(COCc3cccnc3)C[C@H]21` (stereo partly drawn), the “Percent Effect” value is listed as 22.38%. The same measure for `CN(Cc1cncnc1)[C@@H]1CN(C(=O)C2CC2)[C@@H]2CCCO[C@H]12.O=C(O)C(F)(F)F`: 8.478%; for `CNc1nc(C)cc(NCc2cc(C)cc3c(C)c(C)[nH]c23)n1`: 64.43%. The same measure for `CCS(=O)(=O)CCNc1nc(C2CCCC2)nc2c1cnn2C`: -23.34%; for `CCOC(=O)Cc1csc(NC(=O)c2cc(=O)c(OC)c[nH]2)n1`: 26.29%; for `Cc1ccc2c(c1)C(NC1CC1)CC21CCNCC1.Cl` (stereo not drawn): -15.52%.

On to `O=C(O)C(F)(F)F.O=C(c1ccccc1)N1CCOC2(CCN(Cc3cccs3)CC2)C1`, for which the “Percent Effect” value was -35.41%. The same measure for `CC(c1ccc(F)c(F)c1)N(C)CCS(=O)(=O)CCC(N)=O` (stereo not drawn): 53.46%; for `CCN(CC)S(=O)(=O)N1CCc2nc(C3CCNCC3)ncc2C1.Cl`: -7.475%; for `O=C(Nc1cc(Cl)ccn1)c1nc(N2CCCC2)ncc1Cl`: 5.327%. The same measure for `O=C(c1ccoc1)N1CCn2cnc(COCC3CC3)c2C1`: 1.475%; for `CCCc1nc(N2CCCCCC2)c2c(n1)c(C)nn2CC`: 50.35%. Under `CCc1onc(C)c1C(=O)N1CCN(c2ncc3c(n2)CCOC3)CC1.Cl` stands -10.25%. Consider `O=C(CC1CC1)N1CCC2(COCc3cnc(N4CCOCC4)nc32)C1` (stereo not drawn), for which the “Percent Effect” value is recorded as 6.453%. The same measure for `CC1c2ncc(Cn3cccn3)n2CCN1c1ncccn1.O=C(O)C(F)(F)F` (stereo not drawn): 40.47%; for `Cn1ccc(NC(=O)CN2C[C@H]3CC[C@@H]2CN(Cc2ccccn2)C3)n1`: -21.74%; for `Cc1nc2c(Nc3ccc(C#N)cc3)nc(N)nc2n1C`: 5.734%.

As to `O=C(O)C(F)(F)F.O=C(O)C(F)(F)F.c1ccc(CO[C@@H]2CC[C@H]3[C@H]2OCCN3Cc2ccsc2)nc1`, the “Percent Effect” value came to -28.68%. Under `CN(C)CCOCC1CN(Cc2ccoc2)Cc2nnn(C)c21.O=C(O)C(F)(F)F.O=C(O)C(F)(F)F` (stereo not drawn) stands -17.74%; under `COCCN(C)c1ccc(NCc2cscn2)nc1`, 13.97%; under `CC(=O)N1CCN(C(=O)Cc2cnc(-c3c(Cl)cccc3Cl)s2)CC1`, 3.544%. Under `Cn1cc(CN2Cc3c(cnn3C)C(COCC3CC3)C2)cn1.O=C(O)C(F)(F)F.O=C(O)C(F)(F)F` (stereo not drawn) stands -38.19%; under `CCC(C)NC(=O)CS(=O)(=O)Cc1ccccc1Cl` (stereo not drawn), -5.393%; under `O=C1OC2(CCN(C(=O)C3NCCc4[nH]cnc43)CC2)c2ccccc21` (stereo not drawn), 26.76%. The same measure for `CC(C)CC(NC(=O)c1ccco1)c1nnc2ccccn12` (stereo not drawn): 66.07%; for `CN(C)[C@@H]1CN(Cc2cnn(C)c2)[C@@H]2COC[C@H]12.O=C(O)C(F)(F)F.O=C(O)C(F)(F)F.O=C(O)C(F)(F)F`: -14.51%; for `CS(=O)(=O)N1CCC(Nc2ccc(C#N)c(C(F)(F)F)c2)CC1`: -3.037%. Take `Cc1ccc(CN(Cc2cccnc2)C2CC(C)(C)NC(C)(C)C2)s1.O=C(O)CC(O)(CC(=O)O)C(=O)O`: the “Percent Effect” value is given as -4.253%.

Turning to `Cn1ncc2c(NCCn3cccc3)nc(C3CCCC3)nc21`, the “Percent Effect” value is listed as -24.81%. `CC1CCC(N2Cc3nc(N)ncc3C2=O)CC1` (stereo not drawn): the “Percent Effect” value is 7.341%.

Take `COCCC(=O)N1CCC(c2cc(O)n(C)n2)C1` (stereo not drawn): the “Percent Effect” value was 9.695%. For the molecule `CC(=O)N1N=C(c2cccs2)OC1C(=O)NCCc1cccc(Cl)c1` (stereo not drawn), the “Percent Effect” value is given as 62.85%. Under `Cl.Cn1ccnc1N1CCN(C(=O)Cc2ccccc2)CC1` stands -7.185%; under `COCCN1CCc2ncnc(NC(C)C)c2CC1.O=C(O)C(F)(F)F`, -1.499%. Under `Cc1cc2nc(C(C)C)cc(NCCc3ccncc3)n2n1` stands 5.483%; under `COCc1nnc(C(=O)N(C)Cc2ccc(OC)cc2)o1`, 51.18%.

Regarding `Cc1cnccc1-c1cnn(CCNC(=O)c2cccnc2)c1C1CC1.Cl`, the “Percent Effect” value is listed as -20.8%. The same measure for `CS(=O)(=O)N1CCN(c2cc(N3CCCC3CO)ncn2)CC1` (stereo not drawn): -0.07305%; for `Cc1nn(C)c(Cl)c1CNCc1cccnc1N1CCN(C)CC1.Cl`: -22.17%. The same measure for `CCOC[C@]12COC[C@H]1CN(Cc1ccc3c(c1)OCO3)C2.O=C(O)C(F)(F)F`: 12.44%. Under `Cc1cccc(CNC(CN2CCN(C)CC2)c2ccccc2)c1` (stereo not drawn) stands -9.551%; under `CCC(CO)N(Cc1ccccn1)C(=O)c1ccc(=O)[nH]c1` (stereo not drawn), 1.592%; under `O=C(O)C(F)(F)F.O=C1COC2(CCN(C(=O)c3ccoc3)CC2)CN1Cc1ccccn1`, -25.96%.

In the case of `CCC(C)NC(=O)Cn1c(Nc2cc(C)cc(C)c2)nc(C)cc1=O` (stereo not drawn), the “Percent Effect” value turned out to be 104.5%. The same measure for `NC[C@H]1CC[C@H](C(NC(=O)c2ccccn2)c2ccccn2)CC1` (stereo partly drawn): 11.19%; for `Cl.Clc1ccccc1CN1CCc2nc(C3CCCCN3)ncc2C1` (stereo not drawn): 12.35%. The same measure for `O=C(O)C(F)(F)F.O=C(O)C(F)(F)F.c1cncc(N2CCCC3(CN(Cc4cccs4)CCO3)C2)c1` (stereo not drawn): -18.25%; for `Cl.O[C@@H]1CN(Cc2ccc(F)c(F)c2)CC[C@H]1NCc1ccccn1`: -13.15%. Under `CN(Cc1ccsc1)c1nc(-c2ccccn2)nc2c1CCNCC2` stands 90.45%; under `N#Cc1ncn(CC(=O)Cc2c(F)cccc2Cl)n1`, 85.52%; under `Cc1cc2nc(C(C)C)cc(NCCc3cccn3C)n2n1`, 51.31%.

In the case of `O=C(c1ccccc1)N1CC[C@H]2C[C@H](c3nnc(C4CC4)o3)O[C@@H]2C1`, the “Percent Effect” value is reported as 57.91%. The same measure for `Cc1cc(CN2CCC(CNC(=O)Cc3ccc(F)cc3)C2)[nH]n1` (stereo not drawn): -9.663%; for `COCC1N(C(=O)N2CCOCC2)[C@H]2CC[C@]1(O)CC2` (stereo partly drawn): -3.821%; for `CN(C)C(=O)COCC1CN(Cc2ccoc2)Cc2ncn(C)c21.O=C(O)C(F)(F)F.O=C(O)C(F)(F)F` (stereo not drawn): -26.5%. The same measure for `Cc1ccc(C2(CN3CCN(Cc4cnc(C)n4C)CC3)CC2)cc1.Cl`: -8.472%; for `COc1ccc(CNCC(C)Oc2ccccn2)cc1.Cl` (stereo not drawn): -11.53%; for `CN1CCCN(C(=O)c2cnsn2)c2cc(F)ccc21`: -35.83%. Take `Cc1cc(C)nc(N2CC=C[C@@H]2C(=O)NCc2ccc3c(c2)OCO3)n1.Cl`: the “Percent Effect” value is given as 15.24%. The same measure for `CCN1C[C@H]2[C@@H](C1)N(C(=O)Cc1ccsc1)CC[C@H]2OC.O=C(O)C(F)(F)F`: -3.863%; for `CCc1cc(N(C)Cc2ccno2)n2nc(C)c(C)c2n1`: 27.53%. For the molecule `CN1CCN(C(=O)Cn2nc(C(F)(F)F)c(Br)c2C2CC2)CC1`, the “Percent Effect” value is reported as 82.35%. Under `c1ccc(-c2cc(CN3C[C@@H]4CC[C@H](C3)N(CC3CC3)C4)on2)cc1` stands 99.84%. Under `CCN(CC)C(=O)Cn1c(-c2ccc(Cl)cc2)nc(C)c(CCO)c1=O` stands 69.66%; under `CC(Cn1cccn1)NCc1csc2c1CCCC2` (stereo not drawn), -4.744%; under `COc1cccc(CNC(Cc2cccs2)c2nc(C)c(C)s2)c1OC.Cl` (stereo not drawn), -9.078%.
